Laboratory results: PubChem BioAssay (NCI)
The panel holds about 83,000 compounds, 20% with a hit somewhere; the sample as a whole holds those more often.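 Cell lines were cultured in 96-well plates, exposed to a single compound concentration, and assessed for percent growth 48 hours later.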 Values without a mark were called inactive. Active and inactive are the calls of the source. Rule for the calls: active = growth percent below 10; inactive = the rest.

Test system: MDA-MB-468 breast
Assay: NCI-60 one-dose screen, 48 h (100 = growth as untreated, 0 = no growth, -100 = all killed)
Conditions: 10 µM unless noted

Row | Compound | growth
1 | COc1cc(/C=N/n2cnc3oc(-c4ccccc4)cc3c2=N)cc(CN2CCCCC2)c1O | -35.8% (active)
2 | O=C1/C(=C/c2cccc(O)c2)COc2ccc(O)cc21 | 52.8%
3 | C1=C2CNCC3=Cc4ccc5ccccc5c4OC23Oc2c1ccc1ccccc21 | 50.4%
4 | O=S(=O)(OCCOS(=O)(=O)c1ccccc1)c1ccccc1 | 95%
5 | CCCCn1cnc2c(SCc3ccc([N+](=O)[O-])cc3)nc(N)nc21 | 80.8%
6 | CCN1C(=O)N(CC)C2C1NN=c1s/c(=C\c3ccco3)c(=O)n12 (configuration not stated) | 13.8%
7 | CCSc1nc(-c2cccs2)n2nc(-c3ccco3)cc2n1 | -37.1% (active)
8 | C[C@]12CC[C@@H]3c4ccc(O)c([N+](=O)[O-])c4CC[C@H]3[C@@H]1CC[C@@H]2NS(=O)(=O)c1cccc(Br)c1 | 39.8%
9 | CCSc1oc(-c2ccccc2)nc1[P+](c1ccccc1)(c1ccccc1)c1ccccc1 | -37.6% (active)
10 | COc1ccc2c(c1)oc1c(C)c3c(c(C)c12)C(=O)N(N)C3=O | 59.7%
11 | CCOC(=O)c1nc(Nc2ccc(NC(=O)Nc3ccc(F)cc3)cc2)c2ccccc2n1 | 80.3%
12 | O=C1Nc2ccccc2C12CC(c1ccccc1)=NN2 (configuration not stated) | 66.4%
13 | CN1CCC(COc2cnc(-c3cccc(Cn4nc(-c5cccc(C#N)c5)ccc4=O)c3)nc2)CC1 | 87.4%
14 | COc1ccc(/C(C#N)=C/c2cc(OC)c(OC)c(OC)c2)cc1 | 27.6%
15 | Nc1c(C(=O)Nc2c(Cl)cccc2Cl)sc2nc3c(cc12)C(=O)CCC3 | -3.83% (active)
16 | C#CCOc1ccc(/C=N/Nc2nc(-c3cc(Cl)ccc3Cl)cs2)cc1 | 25.9%
17 | COC(=O)c1ccc(NC(=O)CCl)cc1 | 83.2%
18 | CCCCn1c(=O)[nH]c(N)c(C(c2ccc(Cl)cc2)c2c(N)[nH]c(=O)n(CCCC)c2=O)c1=O | 10.1%
19 | CC(=O)OC/C(C)=C\CC(C)COC(C)=O (configuration not stated) | 98.5%
20 | CC/C=C\C/C=C\C[C@H]1C/C=C2/C(=O)C=C[C@H]2C/C=C\CCC(=O)O1 | -7.14% (active)
21 | O=P(OCCCl)(OCCCl)C(O)c1ccccc1Cl (configuration not stated) | 109%
22 | Cn1c(=O)c2c(ncn2CC(=O)Nc2ccc(S(N)(=O)=O)cc2)n(C)c1=O | 102%
23 | COc1ccc(-c2n[nH]nc2-c2cc(OC)c3c(c2OC)OCO3)cc1 | -24.1% (active)
24 | COc1ccc(C2CC(c3ccc4c(c3)OCO4)=NN2C=O)cc1 (configuration not stated) | 93.3%
25 | C=C(C)[C@@H]1CC[C@]2(COP(=O)(OCC)OCC)CC[C@]3(C)[C@H](CC[C@@H]4[C@@]5(C)CC[C@H](OP(=O)(OCC)OCC)C(C)(C)[C@@H]5CC[C@]43C)[C@@H]12 | 22.1%
26 | O=C(Cn1nnc2ccccc21)N/N=C/c1ccccc1F | 90.8%
27 | COc1ccc(-c2[nH]ncc2/C=C/c2cc(C(F)(F)F)[nH]c(=O)n2)cc1 | 96.1%
